# Experimental data from PubChem BioAssay (NCATS).
# Inconclusive results are not listed. Activity calls are given as the source filed them. Calls come from the whole dose curve; as a rule, active = well fitted curve in the direction sought with a large enough effect; inconclusive = small, poorly fitted or top-dose-only effect, or another doubt; inactive = no such curve, though single readings can be large; an effect the other way counts as inactive or inconclusive.
# System: Zika virus NS2B-NS3 protease
# Assay: Primary screen GU AMC qHTS for Zika virus inhibitors (AID 1347154); note: nearly all actives have a fitted effect of over 70% in size;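 for activity change, negative = inhibition: 0% = no-inhibitor control and -100% = no-enzyme control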
# Conditions: Zika NS2B-NS3 unlinked protease, AMC fluorogenic substrate; series mostly up to 54.1 µM; activity change, negative = inhibition: at the top concentration
# Procedure, shortened: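 Fluorogenic AMC-substrate cleavage by noncovalent NS2B-NS3 protease complex (25 nM, pH 8.0 Tris buffer with Tween 20) followed for 15 minutes at room temperature (~20% conversion). Percent inhibition from ex340/em450 signal change, fitted by 4-parameter Hill equation.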
# Potency is the fitted concentration of half-maximal effect.
Compound,"activity change, negative = inhibition",Potency
CCN(CC)CCNC(=O)COc1ccc(OC)cc1,-1.56% (inactive),–
O=C1OC(CN2CCOCC2)CN1/N=C/c1ccc([N+](=O)[O-])o1 (stereo not drawn),-8.53% (inactive),–
Cc1cccc(C)c1NC(=O)c1ccccc1C(=O)O,-4.8% (inactive),–
CCN(CC)CCOC(=O)C1(c2ccccc2)CCCC1,-4.81% (inactive),–
Cc1ccc(-c2ncc(Cl)cc2-c2ccc(S(C)(=O)=O)cc2)cn1,4.38% (inactive),–
O=C1c2cccc3c2[C@H](CCC3)CN1[C@@H]1CN2CCC1CC2,-4.94% (inactive),–
CN(CCCN1c2ccccc2CCc2ccccc21)CC(=O)c1ccc(Cl)cc1,–,inactive
OCCOCCN1CCN(C2=Nc3ccccc3Sc3ccccc32)CC1,3.31% (inactive),–
CC(=O)Nc1ncc([N+](=O)[O-])s1,-3.14% (inactive),–
CN1CCC[C@@H]1CCO[C@](C)(c1ccccc1)c1ccc(Cl)cc1,–,inactive
Oc1c(Cl)cc(Cl)c(Cl)c1Cc1c(O)c(Cl)cc(Cl)c1Cl,–,7.94 µM (active)
CCC(Cc1c(I)cc(I)c(N)c1I)C(=O)O (stereo not drawn),-8.93% (inactive),–
O=C(O)P(=O)(O)O,0.001% (inactive),–
CCOC(=O)[C@H](CCc1ccccc1)N[C@@H](C)C(=O)N1[C@H](C(=O)O)C[C@@H]2CCC[C@@H]21,0.283% (inactive),–
Cc1cn([C@H]2C[C@H](F)[C@@H](CO)O2)c(=O)[nH]c1=O,-4.64% (inactive),–
CCCCCCCCCCCCCCC[C@H](O)[C@@H](N)CO,–,inactive
CCNC(=O)NCc1cccc(Cl)c1,-1.04% (inactive),–
CCN(CC)CCOC(=O)C(Cc1cccc2ccccc12)CC1CCCO1 (stereo not drawn),-0.791% (inactive),–
COc1cc(O)c(C(=O)c2ccccc2)cc1S(=O)(=O)O,-0.586% (inactive),–
C=C[C@H]1CN2CC[C@H]1C[C@H]2[C@H](O)c1ccnc2ccc(OC)cc12,-18.2% (inactive),–

# System: not listed separately
# Assay: Confirmatory screen NINDS Rhodamine qHTS for Zika virus inhibitors (AID 1347161); note: nearly all actives have a fitted effect of over 60% in size;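 for activity change, negative = inhibition: purified Zika NS2B-NS3 protease with linked NS2B cofactor domain and Rhodamine110 peptide substrate; plate controls were no-inhibitor control for no effect and no-enzyme control for full effect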
# Conditions: purified enzyme assay, Rhodamine110 substrate fluorescence, 15 min; series mostly up to 114 µM; activity change, negative = inhibition: at the top concentration
# Procedure, shortened: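 qHTS dose-response: 25 nM linked protease, pH 8.0 Tris/Tween buffer, cpd titration, 15 min RT preinc, 1.5 microM Rhod110 peptide, 15 min reaction (~15% conversion), Ex480/Em540; 4-parameter Hill fit.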
Compound,Potency,"activity change, negative = inhibition"
O=C(O)C(Cc1cc(I)c(O)c(I)c1)c1ccccc1 (stereo not drawn),50.1 µM (active),–
Oc1c(Cl)cc(Cl)c(Cl)c1Cc1c(O)c(Cl)cc(Cl)c1Cl,3.55 µM (active),–
C=C[C@H]1CN2CC[C@H]1C[C@H]2[C@H](O)c1ccnc2ccc(OC)cc12,–,-8.9% (inactive)
